This note sets out measurements from PubChem BioAssay (Tox21).

Values without a mark were called inactive. Inconclusive results are not listed. Activity calls are given as the source filed them. Unless noted, calls come from the whole dose curve.

Experiment [1] addresses Gonadotropin-releasing hormone receptor (Homo sapiens) (UniProt P30968). Nature of the experiment: Human gonadotropin-releasing hormone receptor (GnRHR) small molecule agonists, calcium flux assay in GnRHR-HEK293 cells (AID 1920063). Note: nearly all actives have a fitted effect of over 35% in size. Note: potency is the fitted concentration of half-maximal effect. The procedure, abridged: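 HEK293 cells stably expressing human GnRHR were plated 18 h at 37 °C, loaded with calcium dye 1 h at 37 °C, then given compound in agonist mode; fluorescence (Ex/Em 480/540) read kinetically for 3 min at 1 s intervals.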
(In general: Calcium assays in cells follow changes in intracellular calcium, usually with a dye or a luminescent sensor.)

The target of experiment [2] is KiSS-1 receptor (Homo sapiens) (UniProt Q969F8). The experiment can be described thus: Human kisspeptin (KISS1R) small molecule agonists, calcium flux assay in KISS1R-HEK293 cells (AID 1920064; active = well fitted activation curve with a large enough effect in the repeat runs). Put shortly: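 HEK293 cells stably expressing human KISS1R were plated 18 h at 37 °C, loaded with calcium dye for 1 h at 37 °C, then given compound by pin tool. Fluorescence (Ex/Em 480/540) was read kinetically for 3 min.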

Experiment [3] is described as follows: G protein-coupled receptor (GPCR) small molecule agonists, calcium flux assay: HEK293 wild type cell line counter screen (AID 1920065). The procedure, abridged: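 Cells were plated and cultured 18 h at 37 C/5% CO2, then loaded with calcium dye for 1 h at 37 C. Compounds in DMSO were pin-transferred in agonist mode, and fluorescence (Ex/Em 480/540) was read kinetically for 3 min at 1 s intervals.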

Experiment [4] can be described thus: p53 small molecule agonists, cell-based qHTS assay with human liver microsomes (AID 1963577). The procedure, abridged:
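p53RE-bla cells, 4,000/well, compound added after 5 h, with human liver microsomes 0.5 mg/mL and NADPH 0.5 mg/mL final; 16 h at 37 C, then LiveBLAzer 2 h RT, fluorescence.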
In general terms: qHTS replaces the single test concentration by a dilution series.

A short description of experiment [5]: p53 small molecule agonists, cell-based qHTS assay with rat liver microsomes (AID 1963578). Put shortly:
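p53RE-bla cells, 4,000/well, pre-incubated 5 h, then given compounds plus rat liver microsomes (0.5 mg/mL final) and NADPH (0.5 mg/mL final). Incubation 16 h at 37 C; beta-lactamase reporter read by LiveBLAzer fluorescence after 2 h at room temperature.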

Experiment [6] is described as follows: p53 small molecule agonists, cell-based qHTS assay with human liver microsomes: qHTS cell viability counter screen (AID 1963579). Note: nearly all actives have a fitted effect of over 45% in size. The procedure, abridged: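 p53RE-bla cells, 4,000/well, dosed 5 hours after plating, with human liver microsomes (0.5 mg/mL final) plus NADPH (0.5 mg/mL final), 16 hours at 37 C. Viability read as CellTiter-Glo luminescence after 30 min at room temperature.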

A short description of experiment [7]: p53 small molecule agonists, cell-based qHTS assay with rat liver microsomes: qHTS cell viability counter screen (AID 1963580). Note: nearly all actives have a fitted effect of over 45% in size. Put shortly: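 Viability is assessed in parallel with the p53 reporter read: HCT-116 p53RE-bla cells receive compounds plus rat microsomes and NADPH (0.5 mg/mL final apiece), incubate 16 h at 37 C, and then CellTiter-Glo luminescence is recorded.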

Experiment [8] is described as follows: p53 small molecule agonists, cell-based qHTS assay: qHTS cell viability counter screen (AID 1963581). Note: nearly all actives have a fitted effect of over 45% in size. The procedure, abridged:
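p53RE-bla HCT-116 cells were exposed to compounds for 16 h at 37 C; after the beta-lactamase FRET read in the same wells, CellTiter-Glo was added and luminescence (intracellular ATP) read after 30 min at room temperature.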

Experiment [9] deals with 5-hydroxytryptamine receptor 2A (Homo sapiens) (UniProt P28223). The experiment can be described thus: 5-hydroxytryptamine receptor 2A (HTR2A) small molecule antagonists, cell-based qHTS assay (AID 1963586). Note: nearly all actives have a fitted effect of over 45% in size. Note: potency is the fitted concentration of half-maximal effect. Put shortly:
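Antagonist-mode intracellular calcium assay: DOI (4 nM) added after 5 min compound pre-incubation at room temperature to dye-loaded HTR2A-CHO cells. Fluorescence followed for 3 min, sampled every second.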

Experiment [10] has the same target. The experiment can be described thus: 5-hydroxytryptamine receptor 2A (HTR2A) small molecule agonists, cell-based qHTS assay (AID 1963587). Note: nearly all actives have a fitted effect of over 30% in size. Note: potency is the fitted concentration of half-maximal effect. The procedure, abridged:
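CHO cells stably expressing human HTR2A, plated 18 h, loaded with calcium dye 1 h at 37 C. Agonist mode: compounds added and intracellular calcium fluorescence recorded kinetically for 2 min at 1 sec intervals.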

For experiment [11], the target named is Muscarinic acetylcholine receptor M1 (Homo sapiens) (UniProt P11229). The experiment can be described thus: Cholinergic receptor muscarinic 1 (CHRM1) small molecule agonists, cell-based qHTS assay (AID 1963589). Note: nearly all actives have a fitted effect of over 35% in size. Put shortly: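 CHO cells stably expressing human CHRM1, seeded 18 h at 37 C/5% CO2, dye-loaded 1 h at 37 C, then given compound in agonist mode; intracellular calcium fluorescence read kinetically at 1 s intervals. Fifteen concentrations, three independent runs.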

Experiment [12] addresses Beta-2 adrenergic receptor (Homo sapiens) (UniProt P07550). Nature of the experiment: Adrenergic beta2 receptor (ADRB2) small molecule antagonists, cell-based qHTS assay (AID 1963592). Note: series mostly up to about 92 µM; nearly all actives have a fitted effect of over 50% in size. The procedure, abridged:
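Cells (CHO, stable ADRB2 overexpression) incubated 18-20hr at 37C; compounds added from DMSO; agonist mix (1nM isoproterenol, 100uM IBMX, 25uM Ro-20-1724) added; 0.5hr RT; d2-cAMP and anti-cAMP-cryptate added; 1hr RT; 665/615 nm read.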

Experiment [13] has the same target. Nature of the experiment: Adrenergic beta2 receptor (ADRB2) small molecule agonists, cell-based qHTS assay (AID 1963593).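 Note: CHO cells stably overexpressing human ADRB2.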 The procedure, abridged: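 CHO cells stably over-expressing ADRB2 were plated overnight at 37C, then dosed with compounds plus a stimulation mix containing 100uM IBMX and 25uM Ro-20-1724 for 0.5hr at room temperature. cAMP was measured by HTRF competition, 1hr.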

For experiment [14], the target named is D(2) dopamine receptor (Homo sapiens) (UniProt P14416). Nature of the experiment: Dopamine D2 receptor (DRD2) small molecule agonists, cell-based qHTS assay (AID 1963594). Note: nearly all actives have a fitted effect of over 35% in size. The procedure, abridged: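 HEK293 cells stably expressing human DRD2, pre-treated with PDE inhibitor Ro20-1724 (0.1 mM final) and compound 10 min at room temperature, then stimulated with NKH477 (200nM […]) for 30 min. cAMP read by HTRF (665/620 nm).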

Experiment [15] shares this target. Nature of the experiment: Dopamine D2 receptor (DRD2) small molecule antagonists, cell-based qHTS assay (AID 1963595; active = well fitted inhibition curve with a large enough effect in the signal ratio in the repeat runs, with a control signal flat; the % refers to the signal ratio; note: potency is the fitted concentration of half-maximal effect). The procedure, abridged: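 HTRF cAMP read-out at 665 and 620 nm emission (340 nm excitation). Antagonist mode: compounds were tested against 12 nM quinpirole in DRD2-HEK293 cells, with 200 nM NKH477 raising cAMP and 0.1 mM Ro20-1724 blocking its breakdown.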

A short description of experiment [16]: p53 small molecule agonists, cell-based qHTS assay (AID 1963582; active = well fitted activation curve with a large enough effect in the signal ratio in the repeat runs, not every such curve was filed as active; the % refers to the signal ratio). Put shortly:
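p53RE-bla beta-lactamase reporter cells rested 5 h at 37 C/5% CO2, then received compounds in DMSO by pin transfer and were incubated 16 h at 37 C. LiveBLAzer B/G FRET substrate was loaded for 2 h at room temperature before fluorescence reading.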

The target of experiment [17] is Muscarinic acetylcholine receptor M1 (Homo sapiens) (UniProt P11229). The experiment can be described thus: Cholinergic receptor muscarinic 1 (CHRM1) small molecule antagonists, cell-based qHTS assay (AID 1963588). Note: nearly all actives have a fitted effect of over 40% in size. The procedure, abridged:
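CHRM1-CHO calcium-flux assay, antagonist mode. Cells were seeded 18 h, dye-loaded 1 h at 37 C and given compound for 5 min at RT, then acetylcholine was added at 50nM. FDSS fluorescence was read 3 min; 15 concentrations, three runs.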

Experiment [18] can be described thus: cAMP Responsive Elements (CRE) small molecule agonists, cell-based qHTS assay (AID 1963590). Put shortly: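 CRE-bla HEK 293T cells in DMEM with 10% dialyzed FBS, NEAA, pyruvate and 25 mM HEPES were plated 18 h at 37 C/5% CO2, then exposed to compounds in DMSO for 3 h before LiveBLAzer B/G FRET substrate addition.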
Experiment [19] can be described thus: cAMP Responsive Elements (CRE) small molecule antagonists, cell-based qHTS assay (AID 1963591; active = well fitted inhibition curve with a large enough effect in the signal ratio in the repeat runs, not every such curve was filed as active; the % refers to the signal ratio). Put shortly: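 CRE-bla HEK293T cells were plated 18 h at 37 °C/5% CO2, pinned with compound in DMSO, then stimulated with NKH477 at 0.25 uM final for 3 h. LiveBLAzer B/G FRET substrate was added and plates incubated 2 h at room temperature.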

Sequence of KiSS-1 receptor (Homo sapiens) (Q969F8 whole entry, looked up): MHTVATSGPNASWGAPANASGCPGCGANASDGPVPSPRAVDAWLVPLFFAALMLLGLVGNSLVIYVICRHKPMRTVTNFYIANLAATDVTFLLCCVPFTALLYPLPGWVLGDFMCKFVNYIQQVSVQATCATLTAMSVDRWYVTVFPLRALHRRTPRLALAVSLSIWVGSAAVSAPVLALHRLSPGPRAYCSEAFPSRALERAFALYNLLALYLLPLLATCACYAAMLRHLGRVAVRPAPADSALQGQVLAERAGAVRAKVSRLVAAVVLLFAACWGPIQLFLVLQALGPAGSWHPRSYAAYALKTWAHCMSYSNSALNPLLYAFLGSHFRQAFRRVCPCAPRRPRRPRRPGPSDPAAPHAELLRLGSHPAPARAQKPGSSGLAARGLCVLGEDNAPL
Sequence of 5-hydroxytryptamine receptor 2A (Homo sapiens) (P28223 whole entry, looked up): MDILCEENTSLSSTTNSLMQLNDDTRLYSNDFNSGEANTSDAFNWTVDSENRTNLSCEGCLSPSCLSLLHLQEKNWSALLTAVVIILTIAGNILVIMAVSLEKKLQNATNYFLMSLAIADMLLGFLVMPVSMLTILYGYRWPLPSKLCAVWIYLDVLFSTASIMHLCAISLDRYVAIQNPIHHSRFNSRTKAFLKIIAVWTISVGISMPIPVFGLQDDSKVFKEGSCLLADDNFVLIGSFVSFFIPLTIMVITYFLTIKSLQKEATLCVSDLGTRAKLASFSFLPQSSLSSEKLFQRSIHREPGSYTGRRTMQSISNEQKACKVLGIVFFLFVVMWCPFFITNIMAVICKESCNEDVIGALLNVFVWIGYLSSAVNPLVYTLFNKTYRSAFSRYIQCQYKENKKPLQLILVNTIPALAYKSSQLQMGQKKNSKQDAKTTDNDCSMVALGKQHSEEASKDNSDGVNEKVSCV
Sequence of Muscarinic acetylcholine receptor M1 (Homo sapiens) (P11229 whole entry, looked up): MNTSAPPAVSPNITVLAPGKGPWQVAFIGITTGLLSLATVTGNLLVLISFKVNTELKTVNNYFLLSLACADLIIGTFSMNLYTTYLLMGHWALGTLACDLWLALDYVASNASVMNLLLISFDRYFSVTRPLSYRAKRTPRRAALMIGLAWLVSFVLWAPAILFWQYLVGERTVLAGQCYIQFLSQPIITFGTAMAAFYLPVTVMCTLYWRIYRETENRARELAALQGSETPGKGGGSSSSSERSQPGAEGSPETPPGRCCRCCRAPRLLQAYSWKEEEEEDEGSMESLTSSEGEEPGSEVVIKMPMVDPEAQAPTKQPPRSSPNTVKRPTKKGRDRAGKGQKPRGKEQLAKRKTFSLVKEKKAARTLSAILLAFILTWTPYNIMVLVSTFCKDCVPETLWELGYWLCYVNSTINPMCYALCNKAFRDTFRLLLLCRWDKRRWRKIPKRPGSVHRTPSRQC
Sequence of Beta-2 adrenergic receptor (Homo sapiens) (P07550 whole entry, looked up): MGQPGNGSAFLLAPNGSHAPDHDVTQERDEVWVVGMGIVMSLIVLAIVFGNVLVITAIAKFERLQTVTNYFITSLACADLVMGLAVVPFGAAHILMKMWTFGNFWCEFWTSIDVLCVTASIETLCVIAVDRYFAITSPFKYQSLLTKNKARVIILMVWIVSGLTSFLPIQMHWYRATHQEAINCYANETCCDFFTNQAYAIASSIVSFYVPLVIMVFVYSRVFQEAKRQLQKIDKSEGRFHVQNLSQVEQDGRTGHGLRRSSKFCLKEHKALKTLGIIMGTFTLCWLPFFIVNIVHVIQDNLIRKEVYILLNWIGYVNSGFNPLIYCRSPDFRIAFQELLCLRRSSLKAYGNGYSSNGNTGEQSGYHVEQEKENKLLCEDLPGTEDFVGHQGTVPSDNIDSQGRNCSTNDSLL
Sequence of Gonadotropin-releasing hormone receptor (Homo sapiens) (P30968 whole entry, looked up): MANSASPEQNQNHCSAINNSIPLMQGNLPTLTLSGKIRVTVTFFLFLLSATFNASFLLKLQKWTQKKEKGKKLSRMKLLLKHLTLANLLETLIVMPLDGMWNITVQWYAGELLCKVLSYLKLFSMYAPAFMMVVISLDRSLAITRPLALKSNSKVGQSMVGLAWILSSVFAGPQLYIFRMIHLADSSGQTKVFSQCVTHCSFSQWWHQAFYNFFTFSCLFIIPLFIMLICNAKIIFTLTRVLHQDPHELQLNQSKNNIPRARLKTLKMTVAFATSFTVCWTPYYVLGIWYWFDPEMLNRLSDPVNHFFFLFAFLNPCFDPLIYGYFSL
Sequence of D(2) dopamine receptor (Homo sapiens) (P14416 whole entry, looked up): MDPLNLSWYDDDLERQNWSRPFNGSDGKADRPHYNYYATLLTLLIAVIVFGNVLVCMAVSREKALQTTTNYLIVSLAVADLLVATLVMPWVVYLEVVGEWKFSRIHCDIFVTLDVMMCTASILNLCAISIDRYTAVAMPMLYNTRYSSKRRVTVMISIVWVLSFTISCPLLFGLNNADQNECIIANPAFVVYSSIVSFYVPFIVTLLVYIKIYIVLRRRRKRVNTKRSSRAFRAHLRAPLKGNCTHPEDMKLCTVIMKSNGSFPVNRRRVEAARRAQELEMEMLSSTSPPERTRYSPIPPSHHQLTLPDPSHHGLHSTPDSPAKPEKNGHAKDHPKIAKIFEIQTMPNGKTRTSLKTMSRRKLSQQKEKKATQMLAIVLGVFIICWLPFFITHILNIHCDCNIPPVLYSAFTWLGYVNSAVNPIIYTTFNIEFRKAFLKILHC

Regarding `CCCCCCCCCc1ccc(OCCOCCO)cc1`, the Potency in experiment [1] is 13 µM (active); in experiment [9] it was 5.58 µM (active); in experiment [10], 20.5 µM (active); in experiment [15] it was 25.6 µM (active). The Potency entry in experiment [2], in [3], in [4], in experiment [5], in [6] and in experiment [7] was “inactive” each time. Further, the Potency result in [8], in experiment [11], in experiment [12], in experiment [13] and in [14] was “inactive” each time.
On to `CC(C)C=O`, for which the Potency entry in experiment [1], in experiment [2], in experiment [3], in experiment [4], in experiment [5] and in experiment [6] was “inactive” in each case. Also, the Potency result in [7], in experiment [8], in experiment [16], in experiment [9], in [10] and in [17] was “inactive” each time. Further, the Potency result in [11], in experiment [18], in [19], in experiment [12], in [13] and in [14] was “inactive” in each case. In addition, in experiment [15], the Potency result is “inactive”.
With `O=C(N/N=C/c1ccc([N+](=O)[O-])o1)c1ccc(O)cc1`, the Potency result in experiment [1], in experiment [2], in experiment [3], in experiment [4], in experiment [5] and in [6] was “inactive” each time. For the same compound, the Potency result in experiment [7], in experiment [8], in experiment [9], in [10], in experiment [17] and in [12] was “inactive” in each case. The Potency result in experiment [14] and in experiment [15] was “inactive” in each case.
On to `O=C1c2ccccc2C(=O)N1SC1CCCCC1`, for which the Potency entry in experiment [1], in [2], in experiment [3], in [4], in experiment [5] and in experiment [6] was “inactive” each time. The Potency entry in [7], in [8], in [16], in experiment [9], in experiment [17] and in experiment [11] was “inactive” throughout. Also, the Potency result in experiment [12], in experiment [13] and in experiment [15] was “inactive” throughout.
On to `C[C@@H](c1ncncc1F)C(O)(Cn1cncn1)c1ccc(F)cc1F` (some centres undefined), for which the Potency entry in experiment [1], in [2], in experiment [3], in experiment [4], in [5] and in [6] was “inactive” in each case. The Potency entry in experiment [7], in experiment [8], in [16], in [9], in [10] and in experiment [17] was “inactive” throughout. In addition, the Potency entry in experiment [11], in experiment [18], in experiment [19], in experiment [12], in experiment [13] and in [14] was “inactive” in each case. For the same compound, the Potency result in [15] is “inactive”.
Consider `Nc1ccc(N=Nc2ccc(N)cc2)cc1`, for which the Potency result in [1], in experiment [2], in experiment [3], in experiment [4], in experiment [5] and in experiment [6] was “inactive” each time. Also, the Potency result in experiment [7], in experiment [8], in experiment [9], in experiment [10], in experiment [17] and in experiment [11] was “inactive” throughout. Moreover, the Potency entry in experiment [18], in [19], in [14] and in [15] was “inactive” throughout.
As to `O=[N+]([O-])c1ccc(NCCO)c(OCCO)c1`, the Potency result in [1], in experiment [2], in experiment [3], in experiment [4], in experiment [5] and in experiment [6] was “inactive” throughout. In addition, the Potency result in [7], in [8], in experiment [16], in experiment [9], in [17] and in experiment [11] was “inactive” each time. The Potency result in experiment [18], in [19], in experiment [12] and in [15] was “inactive” in each case.
